Laboratory results published in the antibiotic and cytotoxicity screens of Wong et al. (2023).
Screen size: about 39,000 compounds; about 500 (1.3%) were called active. The sample as a whole holds a higher share of actives than the screen did.

Test system: S. aureus RN4220
Experiment: growth inhibition call (relative growth <= 0.2)
Conditions: 50 µM

Row | SMILES | growth inhibition call
1 | COc1ccc2c3c([nH]c2c1)[C@@H](CO)N(C[C@]13CCN(CC1)CC1CCCCC1)C(=O)Nc1cccc(c1)F | active
2 | NS(=O)(=O)c1ccc(Cl)cc1[N+](=O)[O-] | inactive
3 | CC(C)NC(=O)N(C)C[C@H]1Oc2ccc(NC(=O)CCC(F)(F)F)cc2C(=O)N([C@H](C)CO)C[C@@H]1C | inactive
4 | COc1ccc(CN(C)C[C@H]2OCCCC[C@H](C)Oc3ccc(NC(=O)c4ccccc4)cc3C(=O)N([C@@H](C)CO)C[C@@H]2C)cc1 | inactive
5 | C[C@@H]1CCCCO[C@H](CN(C)S(=O)(=O)c2cccs2)[C@@H](C)CN([C@@H](C)CO)C(=O)c2cc(NC(=O)CCC(F)(F)F)ccc2O1 | inactive
6 | CCCN(C)C[C@@H]1OCCCC[C@H](C)Oc2ccc(NC(=O)Nc3ccc(C(F)(F)F)cc3)cc2C(=O)N([C@H](C)CO)C[C@@H]1C | inactive
7 | COc1ccc(CNC(=O)C[C@@H]2CC[C@@H]3[C@H](COc4ccc(NC(=O)C5CC5)cc4C(=O)N3C)O2)cc1 | inactive
8 | C[C@H](CO)N1C[C@H](C)[C@H](CN(C)Cc2ccc(-c3ccccc3)cc2)Oc2c(NC(=O)C3CC3)cccc2C1=O | inactive
9 | O=C(O)[C@H](O)c1ccccc1 | inactive
10 | CN[C@H]1[C@@H](O[C@H]2[C@@H](O[C@H]3[C@@H](O)[C@@H](O)[C@@H](NC(=N)N)[C@@H](O)[C@@H]3NC(=N)N)O[C@@H](C)[C@@]2(O)C=O)O[C@@H](CO)[C@@H](O)[C@@H]1O.CN[C@H]1[C@@H](O[C@H]2[C@@H](O[C@H]3[C@@H](O)[C@@H](O)[C@@H](NC(=N)N)[C@@H](O)[C@@H]3NC(=N)N)O[C@@H](C)[C@@]2(O)C=O)O[C@@H](CO)[C@@H](O)[C@@H]1O.O=S(=O)(O)O.O=S(=O)(O)O.O=S(=O)(O)O | inactive
11 | CC(C)(C)NCCCCOc1ccc(Cl)cc1C(C)(C)C | inactive
12 | Cc1onc(C(=O)O)c1[N+](=O)[O-] | inactive
13 | COc1ccc(C)cc1S(=O)(=O)NCCO | inactive
14 | C[C@@H]1CN([C@H](C)CO)C(=O)c2cc(NC(=O)CCC(F)(F)F)ccc2O[C@@H](C)CCCCO[C@@H]1CN(C)Cc1ccccc1 | inactive
15 | CNC1C(OC2C(OC3C(O)C(O)C(NC(=N)N)C(O)C3NC(=N)N)OC(C)C2(O)C=O)OC(CO)C(O)C1O.O=S(=O)(O)O (stereo unspecified) [STREPTOMYCIN SULFATE [5mM; 10% aq DMSO + 5mM ethanolamine]] | active
16 | COC1=C2C[C@@H](C)C[C@H](OC)[C@H](O)[C@@H](C)/C=C(\C)[C@H](OC(N)=O)[C@@H](OC)/C=C\C=C(/C)C(=O)NC(=CC1=O)C2=O | inactive
17 | C[C@H](CO)N1C[C@H](C)[C@@H](CN(C)Cc2ccc3c(c2)OCO3)Oc2ccc(NC(=O)Nc3ccc(C(F)(F)F)cc3)cc2C1=O | inactive
18 | CO[C@H](CN(C)S(=O)(=O)c1ccc(Cl)cc1)[C@@H](C)CN([C@H](C)CO)S(=O)(=O)c1cccc(Cl)c1 | inactive
19 | CCCCCCc1ccc(O)cc1O [listing 1 of 2 here] | active
20 | Cc1noc(C)c1S(=O)(=O)N(C)C[C@@H]1Oc2ccc(NS(=O)(=O)c3ccc(Cl)cc3)cc2CC(=O)N([C@H](C)CO)C[C@H]1C | inactive
21 | NC[C@@H]1O[C@H](O[C@H]2[C@@H](O)[C@H](O[C@@H]3[C@@H](O)[C@H](N)C[C@H](N)[C@H]3O[C@@H]3O[C@H](CO)[C@@H](O)C[C@H]3N)O[C@@H]2CO)[C@H](N)[C@@H](O)[C@@H]1O[C@H]1O[C@H](CO)[C@@H](O)[C@H](O)[C@@H]1O | inactive
22 | Cc1noc(C)c1NC(=O)N[C@@H]1CC[C@H](CC(=O)N2CCN(C)CC2)O[C@H]1CO | inactive

Row | SMILES | growth inhibition call
23 | O=S1(=O)OC(c2ccc(O)cc2)(c2ccc(O)cc2)c2ccccc21 | inactive
24 | CN(C)C(=O)C[C@H]1C=C[C@@H](NC(=O)C2CC2)[C@H](CO)O1 | inactive
25 | C[C@@H]1CCCCO[C@@H](CN(C)CC2CC2)[C@H](C)CN([C@@H](C)CO)C(=O)c2cc(NC(=O)Nc3ccc(C(F)(F)F)cc3)ccc2O1 | inactive
26 | Cc1ccc(S(=O)(=O)Nc2ccc3c(c2)C(=O)N([C@H](C)CO)C[C@H](C)[C@H](CN(C)C(=O)Nc2c(C)noc2C)OCCCC[C@H](C)O3)cc1 | inactive
27 | N=C(N=C(N)N)NCCc1ccccc1 | inactive
28 | C[C@H]1CN([C@@H](C)CO)C(=O)CCCn2nncc2CO[C@@H]1CN(C)S(=O)(=O)c1ccc(Oc2ccccc2)cc1 | inactive
29 | Cn1cnc(CCNC(=O)C[C@H]2CC[C@H]3[C@@H](COC[C@@H](O)CN3C(=O)Nc3ccc(Cl)cc3)O2)c1 | inactive
30 | CC1CCC2(C)C(C=O)=CCCC2C1(C)CC1OC(O)C(=O)C12CO2 (stereo unspecified) | active
31 | COc1ccc2c3c([nH]c2c1)[C@H](CO)N(C[C@]13CN(Cc2cc(on2)-c2ccccc2)C1)C(=O)Nc1ccc(cc1)F | inactive
32 | C[C@H]1CCCC[C@]12NC(=O)NC2=O | inactive
33 | Cc1ccc(S(=O)(=O)Nc2cccc3c2O[C@H](CN(C)S(=O)(=O)c2ccc(F)cc2)[C@@H](C)CN([C@H](C)CO)C3=O)cc1 | inactive
34 | Nc1ccc(/C=C/C(=O)NCc2cc3cc(-c4ccc(C(=O)N5CCC(F)(F)CC5)cc4)cc(-c4ccc(F)cc4)c3o2)cn1 | inactive
35 | CC(C)NC(=N)NC(=N)Nc1ccc(Cl)cc1.Cl | inactive
36 | COCC(=O)N1C[C@]2(C1)CN([C@@H](CO)c1[nH]c3cc(ccc3c12)OC)S(=O)(=O)C | inactive
37 | C[C@H](CO)N1C[C@H](C)[C@@H](CN(C)Cc2ccc(C(F)(F)F)cc2)Oc2ccc(NC(=O)C3CCCCC3)cc2C1=O | inactive
38 | Cc1cccnc1[C@@H](NC(=O)C1CCN(CCOc2ccc(Cl)cc2Cl)CC1)c1ccc(F)cc1 | active
39 | Cc1c[nH]c2ccccc12 | inactive
40 | CCCCCCOC(=O)/N=C(/N)c1ccc(NCc2nc3cc(C(=O)N(CCC(=O)OCC)c4ccccn4)ccc3n2C)cc1 | inactive
41 | CCN1CCN(c2cc3c(cc2F)c(=O)c(C(=O)O)cn3C2CC2)CC1 | active
42 | CC(C)NC(=O)N(C)C[C@@H]1Oc2ccc(NC(=O)Nc3ccc4c(c3)OCO4)cc2CC(=O)N([C@@H](C)CO)C[C@H]1C | inactive
43 | CO[C@@H]1CN(C)C(=O)c2cc(NC(=O)Nc3cccc(Cl)c3)ccc2OC[C@H](C)N(C(=O)Nc2c(C)noc2C)C[C@H]1C | inactive
44 | C[C@H](CO)N1C[C@H](C)[C@@H](CN(C)CC2CCCCC2)Oc2ccc(NC(=O)Cn3cnnn3)cc2C1=O | inactive

Row | SMILES | growth inhibition call
45 | COc1ccc(S(=O)(=O)N2C[C@H](O)COC[C@H]3O[C@H](CC(=O)NCCN4CCCCC4)CC[C@@H]32)cc1 | inactive
46 | CN(C)C1C(O)=C(C(N)=O)C(=O)C2(O)C(O)=C3C(=O)c4c(O)ccc(Cl)c4C(O)C3CC12.Cl (stereo unspecified) | inactive
47 | C[C@@H]1CN([C@H](C)CO)C(=O)c2cc(NS(=O)(=O)c3ccccc3)ccc2O[C@@H](C)CCCCO[C@@H]1CN(C)C(=O)c1ccccc1 | inactive
48 | C[C@@H]1CN([C@@H](C)CO)C(=O)c2cccc(NC(=O)Nc3ccccc3)c2O[C@@H]1CN(C)C(=O)Nc1ccc(C(F)(F)F)cc1 | inactive
49 | CC(=O)O[C@H]1C[C@@]2(C)[C@@H](C[C@@H](O)[C@H]3[C@@]4(C)CC[C@@H](O)[C@@H](C)[C@H]4CC[C@@]32C)C1=C(CCC=C(C)C)C(=O)O | active
50 | CCC1OC(=O)CC(O)C(C)C(OC2OC(C)C(OC3CC(C)(O)C(O)C(C)O3)C(N(C)C)C2O)C(CC=O)CC(C)C(=O)C=CC(C)=CC1COC1OC(C)C(O)C(OC)C1OC.O=C(O)C(O)C(O)C(=O)O (stereo unspecified) | active
51 | CC1=C(C(=O)O)N2C(=O)C(NC(=O)C(N)C3=CCC=CC3)C2SC1 (stereo unspecified) | inactive
52 | COc1cccc(-c2ccc3c(c2)O[C@H](CN(C)C(=O)C2CC2)[C@@H](C)CN([C@@H](C)CO)S3(=O)=O)c1 | inactive
53 | COc1cccc(S(=O)(=O)N[C@@H]2CC[C@H](CC(=O)NC3CCC3)O[C@@H]2CO)c1 | inactive
54 | CCCCCCc1ccc(O)cc1O [listing 2 of 2 here] | active
55 | O=C(NN=Cc1ccc([N+](=O)[O-])o1)c1ccc(O)cc1 | inactive
56 | C[C@H]1CC[C@@H]2N(C1)C[C@@H]1[C@H]([C@@H](O)[C@H](O)[C@]3(O)[C@H]1C[C@@]14O[C@]5(O)[C@@H](C[C@@H](O)[C@@H]31)[C@]4(C)CC[C@@H]5O)[C@]2(C)O | inactive
57 | CC[C@@H]1OC(=O)[C@H](C)[C@@H](O[C@H]2C[C@@](C)(OC)[C@@H](O)[C@H](C)O2)[C@H](C)[C@@H](O[C@@H]2O[C@H](C)C[C@H](N(C)C)[C@H]2O)[C@](C)(O)C[C@@H](C)/C(=N\OCOCCOC)[C@H](C)[C@@H](O)[C@]1(C)O | active
58 | Clc1ccc(CON=C(Cn2ccnc2)c2ccc(Cl)cc2Cl)c(Cl)c1.O=[N+]([O-])O | active
59 | Cc1cc(C(=O)Nc2cccc3c2O[C@@H](CN(C)Cc2ccncc2)[C@@H](C)CN([C@@H](C)CO)C3=O)n(C)n1 | inactive
60 | C[C@@H]1CN([C@H](C)CO)C(=O)c2cccc(NC(=O)Nc3cccc4ccccc34)c2O[C@@H]1CN(C)C(=O)Nc1cccc2ccccc12 | inactive
61 | CC1(C)Cc2c(-c3ccccc3)c(-c3ccc(Cl)cc3)c(CC(=O)O)n2C1 | active
62 | Oc1ccc(O)cc1 | inactive
63 | CCCN1C[C@H](C)[C@@H](O)[C@](C)(O)[C@@H](CC)OC(=O)[C@H](C)[C@@H](O[C@H]2C[C@@](C)(OC)[C@@H](O)[C@H](C)O2)[C@H](C)[C@@H](O[C@@H]2O[C@H](C)C[C@H](N(C)C)[C@H]2O)[C@](C)(O)C[C@H]1C | active
64 | O=C1NCCN1c1cccnc1 | inactive
65 | C[N+]1(C)C[C@H](O)[C@H](C(=O)O)C1 | inactive
66 | C[C@H](CO)N1C[C@H](C)[C@H](CN(C)C(=O)CCC(F)(F)F)OCCCC[C@H](C)Oc2ccc(NC(=O)C3CCCCC3)cc2C1=O | inactive
